The values below come from PubChem BioAssay (EPA / NIEHS).

Broadly, the AC50 is the concentration at which the activity in the assay is half-maximal.

Experiment [1] can be described thus: ATG_CRE_CIS: Attagene CIS-FACTORIAL HepG2 Assay for human cAMP Responsive Element (CRE) binding protein 3 (AID 2282926). The following applies: HepG2 CRE cis-reporter, Attagene multiplexed mRNA; actives raise or lower the signal. The gist of the method: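 Transfected HepG2 were treated for 24 hours, then RNA was extracted and reporter cDNA amplified with sequence-specific primers. Labelled fragments were separated by capillary electrophoresis, and the CRE signal was fitted bidirectionally with DMSO as baseline.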

Experiment [2] has as its target CCAAT/enhancer-binding protein beta (Homo sapiens) (UniProt P17676). As to the kind of experiment: ATG_C_EBP_CIS: Attagene CIS-FACTORIAL HepG2 Assay for human CCAAT/Enhancer Binding Protein (C/EBP) beta (AID 2282927). The conditions noted are these: HepG2 Attagene cis-factorial transcription factor reporter; actives raise or lower the signal. The gist of the method: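 Endogenous transcription factor activity in human liver HepG2 cells is inferred from induction of a CEBPB-linked reporter mRNA. Exposure lasts 24 h; activity is fitted in both directions relative to DMSO.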

Experiment [3] in a line: ATG_CMV_CIS: Attagene CIS-FACTORIAL HepG2 Assay for human CMV (Internal Marker) (AID 2282928).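 Note: endpoint acts as a background internal control marker rather than a target.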 The following applies: HepG2 CMV promoter reporter, transcription factor profiling; actives raise or lower the signal. The procedure, abridged:
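Cell system: HepG2, transiently transfected multiple reporter units under cis promoters. Exposure: 24 h. Detection: RT-PCR, FAM labeling, HpaI digestion, capillary electrophoresis. Analysis: bidirectional, DMSO baseline.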

Experiment [4] can be described thus: ATG_DR4_LXR_CIS: Attagene CIS-FACTORIAL HepG2 Assay for human Liver X Receptor (LXR), DR4 submotif (AID 2282929). The conditions noted are these: HepG2 Attagene DR4 cis-reporter, mRNA transcription; actives raise or lower the signal. The gist of the method:
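After transient transfection with multiplexed cis-promoter reporter units, HepG2 cells received test chemicals for 24 h. Reporter mRNA induction, detected by fluorescence after RT-PCR and capillary electrophoresis, was scored relative to DMSO.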

Experiment [5] deals with Aryl hydrocarbon receptor (Homo sapiens) (UniProt P35869). Kind of experiment: ATG_Ahr_CIS: Attagene CIS-FACTORIAL HepG2 Assay for human Aryl Hydrocarbon Receptor (Ahr) (AID 2282930). The conditions noted are these: HepG2 AhR cis-factorial reporter transcription; actives raise or lower the signal. The gist of the method:
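Transient MRTU transfection of HepG2 → 24 h compound exposure → total RNA, oligo(dT) RT → PCR, 6-FAM extension, HpaI cut → CE fluorescence. DMSO = baseline; bidirectional curve fit.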

Experiment [6] can be described thus: ATG_AP_2_CIS: Attagene CIS-FACTORIAL HepG2 Assay for human Activator Protein 2 (AP-2) (AID 2282932). The conditions noted are these: HepG2 AP-2 cis-reporter, Attagene transcription factor profiling; actives raise or lower the signal. The procedure, abridged:
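HepG2, transient MRTU transfection, cis-regulated reporters; 24 h compound exposure; RNA isolated, RT-PCR, 6-FAM labelling, HpaI digest, CE fluorescence. DMSO = negative control/baseline, bidirectional fit.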

Experiment [7] can be described thus: ATG_BRE_CIS: Attagene CIS-FACTORIAL HepG2 Assay for human Bone Morphogenetic Protein (BMP) Response Element (BRE) (AID 2282933). The following applies: HepG2 BMP response element reporter, Attagene transcription factor profiling; actives raise or lower the signal. The procedure, abridged:
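Gain- or loss-of-signal was derived by bidirectional fitting against DMSO controls. The signal came from reporter mRNA, measured by RT-PCR and capillary electrophoresis, in HepG2 cells transiently carrying multiple reporter units and dosed for 24 h.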

Experiment [8] has as its target Retinoic acid receptor alpha (Homo sapiens) (UniProt P10276). As to the kind of experiment: ATG_DR5_RAR_CIS: Attagene CIS-FACTORIAL HepG2 Assay for human Retinoic Acid Receptor Alpha (RARE), DR5 submotif (AID 2282934).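 For AC50: reporter responds to endogenous RAR alpha beta and gamma in HepG2 not RARA alone.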 The conditions noted are these: HepG2 Attagene cis-factorial RARE DR5 reporter, mRNA; actives raise or lower the signal. The gist of the method:
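Transient MRTU transfection of HepG2; 24 h compound treatment; TriZol RNA, oligo(dT) RT, PCR, FAM labelling, capillary electrophoresis. Bidirectional fit vs DMSO. Endogenous TF activity at DR5 RARE.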

For experiment [9], the target named is Transcription factor E2F1 (Homo sapiens) (UniProt Q01094). As to the kind of experiment: ATG_E2F_CIS: Attagene CIS-FACTORIAL HepG2 Assay for human E2F Transcription Factor 1 (AID 2282935). The conditions noted are these: HepG2 Attagene cis-reporter, E2F reporter RNA transcripts; actives raise or lower the signal. The procedure, abridged:
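Cis-element reporter mRNA induction in transiently transfected HepG2, 24 h exposure. Activity fitted in both directions relative to DMSO negative control.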

Experiment [10] in a line: ATG_AP_1_CIS: Attagene CIS-FACTORIAL HepG2 Assay for human Activator Protein 1 (AP-1) (AID 2282931). The conditions noted are these: HepG2 Attagene cis-factorial AP-1 reporter mRNA; actives raise or lower the signal. The gist of the method:
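After 24 h incubation with test chemical, RNA from transfected HepG2 cells was reverse-transcribed, amplified, fluorescently labelled and digested before capillary electrophoresis. Reporters were driven by cis-regulatory promoters; activity fitted bidirectionally versus DMSO.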

Active and inactive are the calls of the source. Rule for the calls: active = hit-call score of the fitted dose curve at least 0.9, where 1 is the maximum; inactive = score below 0.9.

Sequence of CCAAT/enhancer-binding protein beta (Homo sapiens) (P17676 whole entry, looked up): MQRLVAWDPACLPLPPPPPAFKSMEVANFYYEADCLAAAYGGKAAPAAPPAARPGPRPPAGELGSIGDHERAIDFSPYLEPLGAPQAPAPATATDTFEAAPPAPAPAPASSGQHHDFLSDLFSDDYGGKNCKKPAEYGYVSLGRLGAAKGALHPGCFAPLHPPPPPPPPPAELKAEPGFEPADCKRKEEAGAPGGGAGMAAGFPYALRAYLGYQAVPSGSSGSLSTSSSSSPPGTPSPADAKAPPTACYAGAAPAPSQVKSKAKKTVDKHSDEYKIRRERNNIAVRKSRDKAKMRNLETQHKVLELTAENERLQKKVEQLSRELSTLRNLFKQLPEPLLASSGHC
Sequence of Aryl hydrocarbon receptor (Homo sapiens) (P35869 whole entry, looked up): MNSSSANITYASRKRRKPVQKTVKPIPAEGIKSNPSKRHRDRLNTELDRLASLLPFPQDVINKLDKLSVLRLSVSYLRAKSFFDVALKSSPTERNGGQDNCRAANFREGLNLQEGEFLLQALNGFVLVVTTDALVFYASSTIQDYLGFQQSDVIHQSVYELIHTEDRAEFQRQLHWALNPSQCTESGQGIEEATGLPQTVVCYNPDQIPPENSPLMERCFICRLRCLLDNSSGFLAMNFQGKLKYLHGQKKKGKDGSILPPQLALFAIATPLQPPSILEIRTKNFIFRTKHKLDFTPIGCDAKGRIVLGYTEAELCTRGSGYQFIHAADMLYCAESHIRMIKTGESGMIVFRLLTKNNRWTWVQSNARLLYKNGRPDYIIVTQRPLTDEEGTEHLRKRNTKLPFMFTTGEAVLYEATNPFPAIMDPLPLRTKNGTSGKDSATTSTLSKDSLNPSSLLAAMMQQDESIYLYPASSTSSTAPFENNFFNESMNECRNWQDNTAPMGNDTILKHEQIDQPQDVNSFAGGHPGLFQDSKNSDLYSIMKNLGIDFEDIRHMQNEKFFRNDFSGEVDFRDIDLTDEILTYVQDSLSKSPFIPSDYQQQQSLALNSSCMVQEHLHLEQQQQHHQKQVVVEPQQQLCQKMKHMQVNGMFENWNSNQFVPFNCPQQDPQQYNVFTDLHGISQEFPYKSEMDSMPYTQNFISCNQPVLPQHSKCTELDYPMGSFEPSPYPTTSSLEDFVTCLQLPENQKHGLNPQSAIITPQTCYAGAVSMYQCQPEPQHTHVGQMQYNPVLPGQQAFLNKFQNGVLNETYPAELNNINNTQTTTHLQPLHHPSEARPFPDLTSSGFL
Sequence of Retinoic acid receptor alpha (Homo sapiens) (P10276 whole entry, looked up): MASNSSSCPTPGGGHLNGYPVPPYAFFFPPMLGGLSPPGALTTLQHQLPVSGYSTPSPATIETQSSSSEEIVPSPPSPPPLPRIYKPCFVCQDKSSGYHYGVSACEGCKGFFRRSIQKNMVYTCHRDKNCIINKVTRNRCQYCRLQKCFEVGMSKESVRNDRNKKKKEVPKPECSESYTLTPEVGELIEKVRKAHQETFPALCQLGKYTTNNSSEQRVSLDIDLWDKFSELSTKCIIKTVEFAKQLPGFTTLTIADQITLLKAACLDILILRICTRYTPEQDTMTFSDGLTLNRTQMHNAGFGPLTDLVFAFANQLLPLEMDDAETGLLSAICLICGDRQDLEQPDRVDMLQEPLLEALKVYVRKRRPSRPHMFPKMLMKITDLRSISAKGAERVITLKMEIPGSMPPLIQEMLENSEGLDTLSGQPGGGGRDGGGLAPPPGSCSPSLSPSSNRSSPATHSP
Sequence of Transcription factor E2F1 (Homo sapiens) (Q01094 whole entry, looked up): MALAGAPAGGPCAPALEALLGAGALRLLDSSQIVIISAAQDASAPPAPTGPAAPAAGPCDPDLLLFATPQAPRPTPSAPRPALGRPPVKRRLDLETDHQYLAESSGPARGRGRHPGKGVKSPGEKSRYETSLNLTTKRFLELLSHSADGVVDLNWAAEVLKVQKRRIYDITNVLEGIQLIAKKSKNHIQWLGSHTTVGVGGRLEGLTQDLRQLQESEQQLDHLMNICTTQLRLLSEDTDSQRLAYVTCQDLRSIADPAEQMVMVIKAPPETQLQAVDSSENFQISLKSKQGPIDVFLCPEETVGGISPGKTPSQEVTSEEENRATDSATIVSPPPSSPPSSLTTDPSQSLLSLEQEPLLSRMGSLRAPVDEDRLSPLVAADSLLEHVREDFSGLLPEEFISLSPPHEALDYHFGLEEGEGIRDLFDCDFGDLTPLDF

As for `CCCCCCC(C)(C)S`, the call in [1], in experiment [2], in experiment [3], in [4], in experiment [5] and in experiment [6] was inactive. Also, the compound was classed as inactive in [7], in [8] and in experiment [9].
With `C[N+](C)(C)CCCCCC[N+](C)(C)C`, the compound was classed as inactive in [1], in [2], in experiment [3], in [4], in experiment [5] and in [10]. Moreover, the outcome in [6], in experiment [7] and in experiment [9] was inactive.
`CC(C=O)Cc1ccc(C(C)(C)C)cc1` (stereo unspecified): the outcome in experiment [1], in [2], in experiment [3], in experiment [4], in [5] and in experiment [6] was inactive. Besides, the compound was classed as inactive in [7], in experiment [8] and in [9].
`COS(=O)(=O)O`: the result in [1], in experiment [2], in [3], in [4], in experiment [5] and in experiment [10] was inactive. In addition, the compound was classed as inactive in experiment [6], in [7] and in [9].
As to `C1CCCCC1`, the compound was classed as inactive in experiment [1], in experiment [2], in experiment [3], in [4], in experiment [5] and in [6]. Moreover, the result in experiment [7], in experiment [8] and in experiment [9] was inactive.
Turning to `O=C1NC2NC(=O)NC2N1` (stereo unspecified), the outcome in [1], in experiment [2], in experiment [3], in experiment [4], in experiment [5] and in [6] was inactive. Further, the compound was called inactive in [7], in experiment [8] and in experiment [9].
Turning to `C=C(C)[C@@H]1CC=C(C)C(=O)C1`, the compound was called inactive in experiment [1], in experiment [2], in [3], in experiment [4], in experiment [5] and in experiment [6]. Moreover, the call in experiment [7] and in experiment [9] was inactive.
Turning to `CC(C)(C)C1=CC(=O)C(C(C)(C)C)=CC1=O`, the result in experiment [1], in experiment [2], in experiment [5], in experiment [6], in [7] and in [9] was inactive. Also, the concentration at half-maximal activity (AC50) was 87.6 µM (active) in experiment [3], 50 µM (active) in experiment [4] and 26.8 µM (active) in experiment [8].
In the case of `CCOCCOCCOCC`, the call in [1], in experiment [2], in [3], in experiment [4], in experiment [5] and in [6] was inactive. For the same compound, the compound was called inactive in [7], in experiment [8] and in experiment [9].
On to `CC(=O)O[C@@H]1C[C@@H]2CC[C@@]1(C)C2(C)C`, for which the outcome in experiment [1], in experiment [2], in experiment [3], in experiment [4], in experiment [5] and in [10] was inactive. The compound was classed as inactive in experiment [6], in experiment [7] and in experiment [9].
On to `C=C1C[C@]23C[C@@]1(O)CC[C@H]2[C@@]12C=C[C@H](O)[C@@](C)(C(=O)O1)[C@H]2[C@@H]3C(=O)O`, for which the compound was called inactive in [1], in experiment [2], in [3], in [4], in experiment [5] and in [6]. Besides, the compound was classed as inactive in [7], in experiment [8] and in experiment [9].
Take `COc1cc(Cl)c(OC)cc1N`: the compound was called inactive in experiment [1], in experiment [2], in [3], in experiment [4], in experiment [10] and in [6]. Further, the compound was classed as inactive in experiment [7] and in experiment [9]. Also, the AC50 in experiment [5] is 51.2 µM (active).
With `CN1CCOCC1`, the compound was classed as inactive in experiment [1], in [2], in experiment [3], in [4], in experiment [5] and in experiment [6]. Moreover, the compound was classed as inactive in experiment [7], in experiment [8] and in experiment [9].
`O=CCc1ccccc1`: the outcome in experiment [1], in [2], in experiment [3], in experiment [4], in [5] and in experiment [10] was inactive. Besides, the compound was called inactive in [6], in experiment [7] and in experiment [9].
Take `COc1ccc(COC(C)=O)cc1`: the outcome in experiment [1], in [2], in experiment [3], in experiment [4], in [5] and in experiment [6] was inactive. The call in [7], in [8] and in experiment [9] was inactive.
As for `CCCSc1ccc2nc(NC(=O)OC)[nH]c2c1`, the call in experiment [1], in experiment [2], in experiment [3], in experiment [4], in experiment [5] and in [6] was inactive. Further, the result in experiment [7], in experiment [8] and in [9] was inactive.
Turning to `OCc1cccc(Oc2ccccc2)c1`, the compound was classed as inactive in experiment [1], in [2], in [3], in [4], in experiment [5] and in [10]. For the same compound, the compound was classed as inactive in experiment [6], in [7] and in experiment [9].
On to `CCCCCCCC(=O)OCCCCCC`, for which the compound was classed as inactive in experiment [1], in experiment [2], in [3], in experiment [4], in [10] and in experiment [6]. For the same compound, the result in experiment [7], in [8] and in experiment [9] was inactive.
For `CCCCCCCCSCCO`, the AC50 is 100 µM (active) in [1], 100 µM (active) in experiment [2], 100 µM (active) in [3] and 148 µM (active) in [4]. Further, the result in [10], in experiment [6], in experiment [7], in experiment [8] and in experiment [9] was inactive.
In the case of `CN(C)C(=O)Nc1ccc(Oc2ccc(Cl)cc2)cc1`, the compound was called inactive in [1], in experiment [2], in experiment [6], in [8] and in [9]. In addition, the AC50 in experiment [3] was 71.9 µM (active); in experiment [4], 72 µM (active); in [10] it was 100 µM (active); in experiment [7], 113 µM (active).
Turning to `CCCCCCC(=O)c1ccccc1`, the result in [1], in experiment [2], in experiment [3], in [4], in [6] and in experiment [7] was inactive. Also, in [9], the outcome was inactive. The results for the AC50 in experiment [10] and in [8] were 154 µM (active) and 101 µM (active), respectively.
For the compound `CC(=O)NCCO`, the compound was classed as inactive in [1], in experiment [2], in experiment [3], in experiment [4], in experiment [10] and in [6]. Moreover, the call in experiment [7], in experiment [8] and in experiment [9] was inactive.
For the compound `COC(=O)C=C(C)CCC=C(C)C`, the outcome in [1], in experiment [2], in experiment [3], in [4], in [10] and in experiment [6] was inactive. The compound was called inactive in experiment [7], in experiment [8] and in experiment [9].
As to `NC1CCCCC1N` (stereo unspecified), the compound was classed as inactive in [1], in experiment [2], in experiment [3], in experiment [4], in experiment [6] and in experiment [7]. Also, the compound was classed as inactive in experiment [8] and in experiment [9].
Take `CC1CCC(C(C)C)C(O)C1` (stereo unspecified): the compound was classed as inactive in experiment [1], in [2], in [3], in experiment [4], in experiment [5] and in experiment [6]. The result in experiment [7] and in experiment [9] was inactive.
For the compound `Cc1occc(=O)c1OC(=O)C(C)C`, the call in [1], in experiment [2], in experiment [3], in [4], in experiment [10] and in [6] was inactive. The compound was called inactive in experiment [7], in [8] and in experiment [9].
